Screening results as filed in PubChem BioAssay.
An excerpt weighted towards active compounds, which were near 11% of everything screened.
IMPase Li inh: qHTS Assay for Identifying the Cell-Membrane Permeable IMPase Inhibitors: Potentiation with Lithium | CHO-M1 cells, IP1 TR-FRET (IP-One), carbachol + lithium | Potency, µM (doses to about 59.4 µM), inactives show at the top dose activity, negative = IMPase inhibition, usual class: inhibitors | 210,000 tested, 0.35% active | AID 1457, 2008; active means well fitted curve in the direction sought with a large enough effect; inconclusive means small, poorly fitted or top-dose-only effect, or another doubt; inactive means no such curve, though single readings can be large; an effect the other way counts as inactive or inconclusive;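 further: IP1 builds up when IMPase is blocked and the TR-FRET signal falls; potency means the concentration at half of the fitted maximal effect; plate controls were basal vehicle for no effect and high inhibitor control for full effect; nearly all actives have a fitted effect of over 50% in size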
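Readout is a homogeneous TR-FRET IP1 immunoassay (Ex 320, Em 665 and 620), where raised cytosolic IP1 lowers signal. Cells were CHO-M1 treated 30 min at 37C with test compounds plus a little lithium; AC50 values came from Hill-equation fitting.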
HPGD block: qHTS Assay for Inhibitors of HPGD (15-Hydroxyprostaglandin Dehydrogenase) | 15-hydroxyprostaglandin dehydrogenase [NAD(+)] (Homo sapiens), P15428 | purified HPGD, NADH fluorescence kinetic, PGE2 substrate | Potency, µM, for inactives: top-dose activity change, negative = inhibition, hits mostly inhibitors | 150,000 tested, 4.3% active | AID 894, 2007; further: potency means the concentration at half of the fitted maximal effect
Target sequence (P15428 whole entry, looked up): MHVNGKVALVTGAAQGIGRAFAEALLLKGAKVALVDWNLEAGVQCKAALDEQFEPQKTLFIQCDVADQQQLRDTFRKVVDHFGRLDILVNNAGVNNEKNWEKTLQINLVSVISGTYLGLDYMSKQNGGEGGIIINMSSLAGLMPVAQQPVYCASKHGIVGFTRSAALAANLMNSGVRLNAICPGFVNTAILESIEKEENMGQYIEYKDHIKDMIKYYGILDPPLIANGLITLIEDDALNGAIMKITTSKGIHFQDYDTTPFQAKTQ
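20 nM HPGD preincubated 15 min at room temperature with compound in 50 mM Tris-HCl pH 8, 0.01% Tween 20. Started with 1 mM NAD+ and 30 uM prostaglandin E2; NADH fluorescence (360/450 nm) read 5 times over 30-s intervals, last minus first.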
IMPase cell inh: qHTS Assay for Identifying the Cell-Membrane Permeable IMPase Inhibitors; Inositol monophosphatase 1 (Rattus norvegicus), P97697; CHO-M1 cells, IP1 accumulation, HTRF TR-FRET ratio; inhibition (IP1 accumulation), % at 46.1 µM; 120,000 tested, under 10 active; active means well fitted curve in the direction sought with a large enough effect in the signal ratio, not every such curve was filed as active; inconclusive means small, poorly fitted or top-dose-only effect, or a change in a side signal; inactive means no such curve, though single readings can be large or run the other way; the % refers to the signal ratio;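 further: cells stimulated with carbachol in lithium chloride buffer; plate controls were DMSO basal wells for no effect and reference inhibitor wells for full effect; higher means more IMPase inhibition seen as more IP1 and lower FRET ratio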
Target sequence (P97697 whole entry, looked up): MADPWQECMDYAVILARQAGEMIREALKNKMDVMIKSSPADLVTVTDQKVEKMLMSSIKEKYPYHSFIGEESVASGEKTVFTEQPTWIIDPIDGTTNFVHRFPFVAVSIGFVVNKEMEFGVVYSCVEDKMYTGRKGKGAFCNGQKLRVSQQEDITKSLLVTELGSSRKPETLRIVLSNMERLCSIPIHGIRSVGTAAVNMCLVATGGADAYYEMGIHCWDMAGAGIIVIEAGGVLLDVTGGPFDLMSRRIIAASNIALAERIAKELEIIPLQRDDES
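In this qHTS, compounds (final up to 46 uM) act on CHO-M1 cells that are then activated through the M1 receptor with carbachol, in pH 7.4 buffer containing 50 mM LiCl, for 30 min. IP1 accumulation is quantified by the IP-One immunoassay.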
ALOX12 inhib: qHTS Assay for Inhibitors of 12-hLO (12-human lipoxygenase); Polyunsaturated fatty acid lipoxygenase ALOX12 (Homo sapiens), P18054; purified 12-hLO, xylenol orange hydroperoxide absorbance; Potency, µM (titrated, usually from 57.1 µM), for the others: at the top dose activity change, negative = inhibition, usual class: inhibitors; 150,000 tested, 0.12% active; AID 1452, 2008; active means well fitted curve in the direction sought with a large enough effect; inconclusive means small, poorly fitted or top-dose-only effect, or another doubt; inactive means no such curve, though single readings can be large; an effect the other way counts as inactive or inconclusive; further: potency means the concentration at half of the fitted maximal effect; nearly all actives have a fitted effect of over 55% in size
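Hydroperoxide formation by human 12-lipoxygenase from 40 uM arachidonic acid was followed colorimetrically via ferric-xylenol orange complex, using the 573/405 nm absorbance ratio. Enzyme concentration was 150 nM, with 30 min reaction at room temperature.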
PNC assembly inh: High Content Assay for Compounds that inhibit the Assembly of the Perinucleolar Compartment. PC3M PTB-GFP, PNC prevalence imaging, 16 h; hits give low values. AID 2417, 2010. activity change (PNC), negative = inhibition, % at 10 µM. 140,000 tested, 3.1% active;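 active means readout at or below -70, meaning at least 70% loss of cells showing the perinucleolar compartment, a nuclear body marking cancer cells; inconclusive means readout between -30 and a set limit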;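 further: plate controls were DMSO wells for no effect and camptothecin positive control wells for full effect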
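Read-out is percentage of cells bearing a perinucleolar compartment, from automated 20x imaging of fixed, Hoechst-stained PC3M PTB-GFP cells. Cells were seeded 4 h, then exposed 16 h to compound (23 nl of library stock) in duplicate plates.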
ALDH1A1 inh: qHTS Assay for Inhibitors of Aldehyde Dehydrogenase 1 (ALDH1A1). Purified ALDH1A1, NADH fluorescence, propionaldehyde substrate. Potency, µM (titrated, usually from 75.3 µM), inactives show at the highest dose activity, negative = inhibition, most hits filed as inhibitors. 220,000 tested, 7.3% active. AID 1030, 2008;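 further: potency means the concentration at half of the fitted maximal effect; plate controls were no enzyme wells and a reference inhibitor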
Starred values were filed as active, the others as inactive; ? = inconclusive; nt = not tested or not shown; ! = a repeat was not active; [ ] = remark or other dose. Unless noted, the call rests on the fitted dose curve; in most records, active means well fitted inhibition curve with a large enough effect (not every such curve was filed as active); inconclusive means small, poorly fitted or top-dose-only effect, or another doubt; inactive means no such curve, though single readings can be large or run the other way. Unless noted, on the % scale 0 is the no-effect control and ±100 the full control effect.

SMILES	IMPase Li inh	HPGD block	IMPase cell inh	ALOX12 inhib	PNC assembly inh	ALDH1A1 inh
CCc1ccc2oc(-c3cccc(NC(=O)c4ccc(-c5cccc([N+](=O)[O-])c5)o4)c3)nc2c1	nt	nt	8.7	nt	nt	nt
O=C(Oc1ccccc1)n1c(=O)oc2ccc(Cl)cc21	nt	-4.8%	nt	4.4%	nt	1.4%
O=C(NC1CC1)c1ccc2c(c1)ncn2C1CCCC1	-2.1%[38.3 µM]	14.1µM*	2.6	0.7%	?	?
FC(F)(F)c1ccccc1-c1cncnc1NCCN1CCOCC1	5.4%	nt	nt	nt	nt	15.3%
O=C(c1ccc2c(c1)N(Cc1cccc(Cl)c1)C(=O)c1ccccc1S2(=O)=O)N1CCN(c2ccccn2)CC1	14.0%	nt	nt	nt	nt	20µM*
Oc1ccc(C2CNCCc3c2cc(O)c(O)c3Cl)cc1 (configuration not stated)	29.3%	-16.2%	nt	nt	nt	?
CN(Cc1ccccc1)C(=O)CSc1nc(-c2ccc(F)cc2)cc(C(F)(F)F)n1	nt	nt	6.8	nt	nt	nt
Cc1cc2c(N3CCCCC3C)ncnc2s1 (configuration not stated)	-3.1%	-8.8%	1.5	2.3%	?	2.3%
COc1cccc(-n2nnc3c(=O)n(CC(=O)N4CCC(Cc5ccccc5)CC4)cnc32)c1	7.8%[38.3 µM]	-24.8%	3.0	-2.7%	10.4	2µM*
C=CCNc1nc(-c2ccc([N+](=O)[O-])cc2)cs1	-5.0%	-9.9%	nt	-1.8%	-113.8*	4.3%
CC(C)CC(NC(=O)COc1ccccc1)C(=O)O (configuration not stated)	4.0%[38.3 µM]	-3.9%	2.9	-5.5%	124.2	-2.5%
CCN(Cc1ccncc1)Cc1c(O)ccc2cc(Br)ccc12	-26.5%	nt	nt	nt	nt	0.562µM*
O=S(=O)(NC(=S)NC1CCCCC1)c1ccc(Br)cc1	0.6%	nt	nt	nt	nt	25.1µM*
COc1ccc(C(O)CNc2ccc(C)cc2)cc1 (configuration not stated)	-33.8%[38.3 µM]	-11.1%	2.7	-1.5%	-4.6	20µM*
CC(=O)Nc1ccc(NC(=O)CSc2ccc(-c3cccs3)nn2)cc1	-16.2%	nt	nt	nt	nt	-12.4%
CCCC/C=C/C(NC(=O)OCc1ccccc1Cl)c1ccccc1 (configuration not stated)	1.4%	?	nt	1.7%	nt	-5.5%
CCc1ccc(OCc2nc(-c3ccccn3)no2)c(Br)c1	57.2%[38.3 µM]	28.2µM*	-3.5[1.84 µM]	-3.2%	9.8	-0.1%
C=CCn1c2ccccc2c2nnc(SCC(=O)Nc3c(C)n(C)n(-c4ccccc4)c3=O)nc21	5.9%[38.3 µM]	-7.3%	2.3	-5.3%	-19.3	-9.4%
COc1c2occc2c(OC)c2c(=O)cc(C)oc12	-4.6%	28.2µM*!	2.4[20.6 µM]	-0.9%	19.7	0.7%
Cc1c(Cl)cccc1NC(=O)CSc1nc2c(c(=O)[nH]1)CCCC2	-4.1%	-13.7%	nt	-5.1%	4.7	4.5%
S=c1[nH]nc(-c2ccco2)n1C1CCCCC1	-1.0%	?	-11.7	2.1%	-84.7*	?
COc1cccc(C(=O)NN2c3ccccc3CCc3ccccc32)c1	-5.8%	-21.3%	nt	3.5%	?	-7.2%
CCc1ccc(OCC(=O)Nc2ccc(-c3nc4ccccc4o3)c(O)c2)cc1	5.62µM*	?	1.3	-2.6%	28.1	?
COc1ccc(NC(c2ccc(F)cc2)c2nnc(-c3ccccc3Cl)o2)cc1Cl (configuration not stated)	nt	nt	16.5	nt	nt	nt
CC(=O)OCC1OC(C#Cc2ccc(C(C)(C)C)cc2)C=CC1OC(C)=O (configuration not stated)	nt	nt	nt	nt	nt	-11.8%[13.5 µM]
SMILES	IMPase Li inh	HPGD block	IMPase cell inh	ALOX12 inhib	PNC assembly inh	ALDH1A1 inh
Cc1ccc(-c2nc3ccccc3c(=O)n2Cc2ccccc2)cc1	9.1%	-3.3%	nt	-2.0%	?	15.8µM*
CCC(CC)C(=O)Nc1cccc(S(=O)(=O)c2cccc(NC(=O)C(CC)CC)c2)c1	11.2µM*	-19.9%	-9.9	4.0%	-23.3	-9.9%
COc1cc2c(-c3ccc(O)cc3)nc3c(c(C)nn3-c3ccccc3)c2cc1OC	10.1%	?	nt	-3.9%	37.5	?
Fc1ccc(-c2cn3cc(Cc4ccc(Cl)cc4)sc3n2)cc1	nt	nt	3.2	nt	nt	nt
O=C(N/N=C/c1c[nH]c2ccccc12)c1cc(-c2ccc3ccccc3c2)n[nH]1	0.1%	?	8.0	-3.8%	-112.6*	16.4%
C[C@H](CCC(=O)O)[C@H]1CC[C@@H]2[C@H]3[C@@H](C[C@@H](O)[C@]21C)[C@]1(C)CC[C@H](O)C[C@@H]1C[C@@H]3O	0.8%	-1.9%	nt	2.5%[11.4 µM]	nt	1.0%[13.5 µM]
C=CCc1cc(C=O)cc(OC)c1OCc1ccc(C(=O)O)cc1	-2.2%	nt	nt	nt	nt	10µM*
COc1ccc(NC2=C(Cl)C(=O)N(CCc3ccccc3)C2=O)c(OC)c1	10.7%	15.8µM*	nt	-3.1%	37.2	?
COc1cccc(CNC(=O)C23CN(Cc4ccccc4)CC2C(c2ccc([N+](=O)[O-])cc2)=NO3)c1 (configuration not stated)	6.9%[38.3 µM]	-8.0%	4.1	5.3%	61.7	?
O=C(O)P(=O)(O)O	-4.6%	-12.2%	nt	-6.6%	nt	1.1%
O=C(NCc1ccco1)c1cc(NS(=O)(=O)c2cccc([N+](=O)[O-])c2)ccc1O	7.8%	nt	nt	nt	nt	11.2µM*
O=C(c1ccc(F)cc1)N1CCCCC(Sc2nnnn2-c2ccccc2)C1=O (configuration not stated)	23.6%[38.3 µM]	-16.7%	4.7	-3.3%	?	4.47µM*
COc1ccc(/C=N/NC(=O)C(C)n2cnc3ccccc3c2=O)cc1 (configuration not stated)	-2.3%	-4.6%	1.4	-1.4%	-119.3*	1.9%
Cc1cc(O)c(-c2cc(C(=O)Nc3ccc(S(=O)(=O)N4CCOCC4)cc3)[nH]n2)cc1C	-8.2%[38.3 µM]	-2.1%	-1.3[1.84 µM]	-3.8%	-24.8	9.5%
COC(=O)CN1C(=O)S/C(=C/c2ccc(N3CCCCC3)o2)C1=O	18.2%[38.3 µM]	-11.4%	-3.4	-7.3%	8.3	0.282µM*
c1ccc([C@H](c2cccc3c2ccc2ccccc23)[C@H](c2ccccc2)c2cccc3c2ccc2ccccc23)cc1	nt	nt	nt	5.7%[11.4 µM]	nt	nt
COc1ccc(C(=O)N2CCC3(CCN(Cc4cc(C(F)(F)F)cc(C(F)(F)F)c4)CC3)CC2)cc1	13.4%	-14.5%	nt	2.1%	nt	1.0%
CCOC(=O)C1CCCN(C(=O)CC(c2ccccc2)c2ccccc2)C1 (configuration not stated)	5.5%	28.2µM*	7.9	-1.3%	-100.0*	-9.1%
Cc1cc(OCC(=O)N2CCc3ccccc3C2)c2c(-c3ccccc3)cc(=O)oc2c1	40.6%[38.3 µM]	-18.2%	5.4	0.3%	?	14.1µM*
Cc1ccc2cc(C)c(Sc3nnnn3-c3ccccc3)nc2c1	-0.4%	-12.3%	nt	2.3%	0.4	5.62µM*
N#Cc1c(-c2cccc(Br)c2)cc(-c2cccnc2)nc1N	?	?	nt	0.6%	35.6	?
CCOc1cccc2cc(C(=O)NCCC3=CCCCC3)c(=O)oc12	6.9%	nt	nt	nt	nt	25.1µM*
Cc1ccc(OCC(=O)Nc2ccc(S(=O)(=O)Nc3cc(C)on3)cc2)c(Br)c1	nt	nt	8.7	nt	nt	nt
